Screening data: PubChem BioAssay, several laboratories
Only some compounds are listed: those with a hit (about 4.1% of all), similar ones and a draw of the others.
CHT inh – inhibitors of human choline transporter CHT; CHT-expressing cells, membrane potential dye, choline response; active compounds read low; B-score at 10 µM; hit rate 0.86% among 310,000;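 active = B-score over 3 SD under the library average, and starting fluorescence ratio not unusually high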;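 also: choline stimulus applied at its EC90 after an EC20 pre-addition; B-score computed on integrated fluorescence ratio after choline addition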
Target sequence (Q9GZV3 whole entry, looked up): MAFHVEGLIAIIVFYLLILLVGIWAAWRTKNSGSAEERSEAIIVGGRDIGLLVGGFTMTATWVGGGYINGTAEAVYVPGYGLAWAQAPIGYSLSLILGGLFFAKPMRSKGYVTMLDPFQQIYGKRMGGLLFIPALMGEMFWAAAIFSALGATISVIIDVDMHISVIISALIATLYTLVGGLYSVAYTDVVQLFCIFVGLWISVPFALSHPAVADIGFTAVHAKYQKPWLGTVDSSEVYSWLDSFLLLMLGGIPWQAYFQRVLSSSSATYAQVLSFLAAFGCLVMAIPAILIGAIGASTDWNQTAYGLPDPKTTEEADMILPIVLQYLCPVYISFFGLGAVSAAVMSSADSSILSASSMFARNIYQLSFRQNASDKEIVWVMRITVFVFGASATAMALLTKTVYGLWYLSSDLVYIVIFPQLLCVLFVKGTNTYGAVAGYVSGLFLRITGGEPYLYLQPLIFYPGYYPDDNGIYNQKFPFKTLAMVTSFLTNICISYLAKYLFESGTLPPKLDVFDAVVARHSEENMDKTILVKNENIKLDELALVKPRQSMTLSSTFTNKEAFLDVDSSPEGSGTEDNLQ
MEKK2mut PB1 HTS – MEK5 binding signal on mutant MEKK2 PB1, primary screen, biochemical, multiplex bead flow cytometry, Alexa488-MEK5 | percent response, % at 10 µM | hit rate 0.35% among 290,000 | Alexa488-MEK5 binding to MEKK2 mutant; in the data active = percent response above about 24%, passing the limit was not always enough
CHT allo act – CHT positive allosteric modulators, primary screen, cell-based, membrane potential dye, choline EC20. CHT-expressing cells; active compounds read high; LV-AA mutant CHT in HEK293 cells. High affinity choline transporter 1 (Homo sapiens), Q9GZV3. B-score at 10 µM. hit rate 0.49% among 310,000;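 active = initial fluorescence not abnormally high and integrated response B-score, plate-corrected, over 3 SD above library mean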
SUMO Mot1 rescue – yeast Mot1-301 growth rescue at high temperature, primary screen, SUMOylation pathway inhibitor project, S. cerevisiae, ATP luminescence, 38.5C; S. cerevisiae Mot1-301 growth rescue; percent above DMSO median, 100 means doubled; growth rescue, % at 18.8 µM; hit rate 1% among 320,000;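 active = every valid replicate shows activation above 250% relative to neutral control wells; inactive = the rest, any valid replicate at or below 250%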;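 also: OY570 slx delta 5 strain wells were the positive control but not used for scaling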
MEKK2 WT-MEK5 – modulators of MEK5 binding to wildtype MEKK2, primary screen, biochemical, multiplex bead flow cytometry, Alexa488-MEK5. hit rate 1.1% among 290,000. AID 1531, 2009. binding response (% of control), % at 10 µM. Mitogen-activated protein kinase kinase kinase 2 (Homo sapiens), Q9Y2U5. Alexa488-MEK5 binding to MEKK2 WT; actives lie on both sides; in the data active = binding response below about 67% or above about 130%
MEKK3 PB1 HTS – modulators of MEKK3-MEK5 PB1 binding, primary screen, biochemical, wildtype MEKK3, multiplex bead flow cytometry, Alexa488-MEK5. AID 1529, 2009. binding response (% of control), % at 10 µM. bead-based flow cytometry, Alexa488-MEK5 binding to MEKK3; actives lie on both sides; 0 = blocked by unlabeled MEK5, 100 = vehicle. hit rate 1.4% among 290,000;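 active = binding response more than 3 SD above or below the average of its plate-row segment, actives on both sides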;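 also: Alexa488 bead fluorescence after subtracting the streptavidin-only scavenger bead signal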
CHT block conf – CHT inhibitors, confirmation, cell-based, membrane potential dye, duplicate | shares compounds with CHT inh | CHT activity remaining % of control (active compounds read low), % at 10 µM | hit rate 70% among 2,400 | CHT-expressing cells, choline membrane potential dye; LV-to-AA substituted CHT, HEK293 cells;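 active = choline transporter activity left, mean of duplicates at 10 µM, below buffer-only control mean minus 3 SD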;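 also: depolarization triggered by choline at its EC90 following an EC20 pre-addition; 0% = hemicholinium-3 full block and 100% = buffer-only control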
HEK293 CHT ctr – membrane potential effects in parental HEK293, counter-screen for CHT inhibitor project, cell-based, membrane potential dye; shares compounds with CHT inh; choline response; active = decrease or increase beyond buffer ±3SD; membrane potential ratio readout (active if shifted either direction beyond buffer ±3SD; no single direction) at 10 µM; hit rate 4% among 2,400;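 also: parental cells lack the transporter so any hit is non-specific; ratio is peak minus trough fluorescence over baseline after EC90 choline challenge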
* = called active by the depositor.

`O=C(Nc1ccc(Cl)cc1)Nc1ccc(N2CCC(C(F)(F)F)CC2)nc1` gave CHT inh -6.07*, MEKK2mut PB1 HTS -14.0, CHT allo act inactive, SUMO Mot1 rescue 13.4, MEKK2 WT-MEK5 93.0, MEKK3 PB1 HTS 95.0, CHT block conf inactive and HEK293 CHT ctr inactive.
Screening Cc1cc(NS(=O)(=O)c2ccc(NC(=O)c3ccc(Cl)cc3[N+](=O)[O-])cc2)no1 returned CHT inh inactive, MEKK2mut PB1 HTS 3.0, CHT allo act inactive, SUMO Mot1 rescue -7.9, MEKK2 WT-MEK5 97.0 and MEKK3 PB1 HTS 100.0.
Screening NC(=O)Nc1ccccc1C(=O)N1CCC(O)(c2ccc(Cl)cc2)CC1 returned CHT inh inactive, MEKK2mut PB1 HTS 1.0, CHT allo act inactive, MEKK2 WT-MEK5 103.0 and MEKK3 PB1 HTS 107.0.
For NC(=O)CC(NC(=O)c1ccccc1)c1ccc(N2CCCCCC2)c([N+](=O)[O-])c1 (configuration not stated) the results were CHT inh -8.6*, MEKK2mut PB1 HTS -5.0, CHT allo act inactive, SUMO Mot1 rescue -23.8, MEKK2 WT-MEK5 104.0, MEKK3 PB1 HTS 101.0, CHT block conf 13.3%* and HEK293 CHT ctr inactive.
CCCC[n+]1c(C)sc2cc(OC)ccc21 was read as CHT inh inactive, MEKK2mut PB1 HTS -2.0, CHT allo act inactive, SUMO Mot1 rescue 75.9, MEKK2 WT-MEK5 94.0 and MEKK3 PB1 HTS 94.0.
For Cc1ccc(OCCSCc2nc3ccccc3[nH]2)cc1 the results were CHT inh -5.46*, MEKK2mut PB1 HTS 1.0, CHT allo act inactive, SUMO Mot1 rescue -6.2, MEKK2 WT-MEK5 104.0, MEKK3 PB1 HTS 98.0, CHT block conf inactive and HEK293 CHT ctr inactive.
`O=C(Nc1ccncc1)c1ccc(C(=O)Nc2ccncc2)cc1` gave CHT inh inactive, MEKK2mut PB1 HTS -2.0, CHT allo act inactive, SUMO Mot1 rescue -18.8, MEKK2 WT-MEK5 94.0 and MEKK3 PB1 HTS 102.0.
Screening COC(=O)/C(=C/c1c[nH]c2ccccc12)[N+](=O)[O-] returned CHT inh -4.94*, MEKK2mut PB1 HTS 0.0, CHT allo act inactive, SUMO Mot1 rescue -11.7, MEKK2 WT-MEK5 96.0, MEKK3 PB1 HTS 98.0, CHT block conf 58.2%* and HEK293 CHT ctr inactive.
Screening O=c1c2cc(Br)ccc2nc(-c2ccc([N+](=O)[O-])cc2)n1O returned CHT inh -6.3*, MEKK2mut PB1 HTS -1.0, CHT allo act inactive, SUMO Mot1 rescue -16.6, MEKK2 WT-MEK5 98.0, MEKK3 PB1 HTS 100.0, CHT block conf 37.5%* and HEK293 CHT ctr inactive.
O=C(NNS(=O)(=O)c1ccccc1[N+](=O)[O-])c1cc2ccccc2cc1O was read as CHT inh -7.26*, MEKK2mut PB1 HTS 1.0, CHT allo act inactive, SUMO Mot1 rescue 39.8, MEKK2 WT-MEK5 94.0, MEKK3 PB1 HTS 99.0, CHT block conf 62.3%* and HEK293 CHT ctr inactive.
For O=C(N/N=C\c1cc([N+](=O)[O-])ccc1N1CCOCC1)c1ccccn1 the results were CHT inh inactive, MEKK2mut PB1 HTS -1.0, CHT allo act inactive, SUMO Mot1 rescue -14.5, MEKK2 WT-MEK5 106.0 and MEKK3 PB1 HTS 95.0.
Cc1cccc(CCNC(=O)C2CCCN(c3ncnc4c3nc3n4CCCCC3)C2)c1 (configuration not stated) was read as CHT inh -7.61*, MEKK2mut PB1 HTS 2.0, CHT allo act inactive, SUMO Mot1 rescue 16.6, MEKK2 WT-MEK5 98.0, MEKK3 PB1 HTS 98.0, CHT block conf 18.7%* and HEK293 CHT ctr inactive.
For CCN1CCn2c3c(c4cc(Cl)ccc42)CCCC31 (configuration not stated) the results were CHT inh -5.76*, MEKK2mut PB1 HTS 8.0, CHT allo act inactive, SUMO Mot1 rescue 1.2, MEKK2 WT-MEK5 108.0, MEKK3 PB1 HTS 104.0, CHT block conf 70.2%* and HEK293 CHT ctr inactive.
CC(=O)c1ccccc1C(=O)NCc1cccnc1 was read as CHT inh inactive, MEKK2mut PB1 HTS 0.0, CHT allo act inactive, SUMO Mot1 rescue -9.1, MEKK2 WT-MEK5 112.0 and MEKK3 PB1 HTS 111.0.
COc1cccc2c(Nc3ccccc3C)cc(C)nc12 was read as CHT inh inactive, MEKK2mut PB1 HTS 11.0, CHT allo act inactive, SUMO Mot1 rescue -11.0, MEKK2 WT-MEK5 121.0 and MEKK3 PB1 HTS 104.0.
For CC1CCCCC1NC(=O)c1c(O)nc2ccccn2c1=O (configuration not stated) the results were CHT inh -7.09*, CHT allo act inactive, SUMO Mot1 rescue -12.0, CHT block conf 60.3%* and HEK293 CHT ctr inactive.
`CCc1c(C)nc2ncnn2c1NCCc1ccccc1` gave CHT inh -5.17*, MEKK2mut PB1 HTS 1.0, CHT allo act inactive, SUMO Mot1 rescue -11.8, MEKK2 WT-MEK5 101.0, MEKK3 PB1 HTS 103.0, CHT block conf 46.6%* and HEK293 CHT ctr inactive.
CC(C(=O)N1CCCCCC1)c1ccc([N+](=O)[O-])cc1 (configuration not stated) was read as CHT inh inactive, MEKK2mut PB1 HTS 3.0, CHT allo act inactive, SUMO Mot1 rescue 165.2, MEKK2 WT-MEK5 101.0 and MEKK3 PB1 HTS 101.0.
For COc1ccc(CCN2CC34C=CC(O3)C(C(=O)NCc3ccccc3Cl)C4C2=O)cc1OC (configuration not stated) the results were CHT inh inactive, MEKK2mut PB1 HTS 1.0, CHT allo act inactive, SUMO Mot1 rescue 3.3, MEKK2 WT-MEK5 99.0 and MEKK3 PB1 HTS 103.0.
O=C(CN1CCN(Cc2ccc(Cl)cc2)CC1)N1CCc2ccccc21 was read as CHT inh -6.25*, MEKK2mut PB1 HTS 7.0, CHT allo act inactive, SUMO Mot1 rescue 54.5, MEKK2 WT-MEK5 110.0, MEKK3 PB1 HTS 103.0, CHT block conf 48.2%* and HEK293 CHT ctr inactive.
Cc1cc(OC(C)C(=O)NCCCN2CCCC2=O)c2c(C)c(C)c(=O)oc2c1 (configuration not stated) was read as CHT inh inactive, MEKK2mut PB1 HTS 2.0, CHT allo act inactive, SUMO Mot1 rescue -0.6, MEKK2 WT-MEK5 99.0 and MEKK3 PB1 HTS 98.0.
`O=C(Nc1cccc(Cl)c1)Nc1csc([N+](=O)[O-])c1` gave CHT inh inactive, MEKK2mut PB1 HTS 12.0, CHT allo act inactive, SUMO Mot1 rescue 13.9, MEKK2 WT-MEK5 126.0 and MEKK3 PB1 HTS 106.0.
